Compound activity deposited in PubChem BioAssay by several laboratories.
Cardio protect: modulators protecting cardiomyocytes from myocardial damage; H9c2 cardiomyocytes, H2O2 injury protection, ATPLite, 2 h; protection from H2O2 cell death, % at 20 µM; actives 0.63% (n = 360,000); AID 588492;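 active = compounds giving at least 50% protection of heart cells from peroxide-induced death in the single-dose screen, raw or plate-pattern-corrected value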;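 note: 0% = DMSO wells with peroxide and 100% = DMSO wells without peroxide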
PfG6PD inh: PfG6PD (Plasmodium falciparum) enzyme inhibition; inhibition, % at 20 µM; actives 0.78% (n = 350,000); PfGluPho enzyme, NADPH resazurin-diaphorase fluorescence;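 active = inhibition reaching at least a set limit at 20 µM in the primary screen, cut at about 59% in these data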;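 note: 0% = DMSO wells with substrate and 100% = DMSO wells lacking glucose-6-phosphate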
ALR H2O2 inh: blocks human ALR sulfhydryl oxidase activity; purified ALR, DTT oxidation, H2O2 HRP-luminol luminescence; AID 485317; P55789; actives 3.8% (n = 290,000); inhibition, % (no concentration beside the values);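 active = mean replicate inhibition above about 79%, with every replicate also reaching it, limit read from the data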
Target sequence (P55789 whole entry, looked up): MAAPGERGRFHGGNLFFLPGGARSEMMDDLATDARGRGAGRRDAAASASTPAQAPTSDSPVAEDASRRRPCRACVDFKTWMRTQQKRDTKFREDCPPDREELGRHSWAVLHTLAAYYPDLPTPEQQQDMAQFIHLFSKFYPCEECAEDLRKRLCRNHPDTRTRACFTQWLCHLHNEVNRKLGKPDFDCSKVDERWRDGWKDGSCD
M18AAP inhibitor: blocks P. falciparum M18 aspartyl aminopeptidase. recombinant PfM18AAP, H-Glu-NHMec fluorogenic cleavage. actives 1.2% (n = 290,000). inhibition, % at 7.35 µM;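 active = inhibition above the campaign mean inhibition over all tested compounds plus 3 SD, cut at about 28% in these data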;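 note: 0% = plate median of test compound wells and 100% = 2 mM ZnCl2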
PHOSPHO1 inh: PHOSPHO1 (human) inhibition; Q8TCT1; recombinant PHOSPHO1, absorbance phosphatase assay; inhibition, % at 13.3 µM; actives 1.1% (n = 290,000); AID 1565; in the data active = inhibition above about 60%
* marks the source's active call; other numbers are inactive results. Shown are actives, neighbours in structure and some others; about 5.6% of the full set was active somewhere.

For Cc1ccc2nsnc2c1S(=O)(=O)N(Cc1ccco1)Cc1cc2cccc(C)c2[nH]c1=O the results were Cardio protect 73*, PfG6PD inh -5, M18AAP inhibitor 1 and PHOSPHO1 inh -4.
CCCCOC(=O)c1ccc(OC(=O)N2CCOCC2)cc1 was read as Cardio protect -5, PfG6PD inh -12, ALR H2O2 inh 0, M18AAP inhibitor 0 and PHOSPHO1 inh 26.
For CCOc1ccc(CCN2C(=S)N([C@@H](Cc3ccc(O)cc3)CN3CCC[C@@H]3CN3C(=S)NC[C@@H]3CC(C)C)C[C@@H]2CC(C)C)cc1 the results were Cardio protect -2.
CCCOc1ccc(C(=O)NC(=S)NNC(=O)c2c(-c3ccccc3)noc2C)cc1 was read as Cardio protect 9, PfG6PD inh -44, ALR H2O2 inh 100*, M18AAP inhibitor -5 and PHOSPHO1 inh -96.
Screening O=[N+]([O-])c1ccc(N/N=C/c2cccc(O)c2)cc1 returned Cardio protect -13, PfG6PD inh 54, ALR H2O2 inh 67, M18AAP inhibitor 28* and PHOSPHO1 inh -20.
Screening Cc1cc(C(=O)CSc2nnnn2C)c(C)n1-c1ccc2c(c1)OCCO2 returned Cardio protect -14, PfG6PD inh 11, M18AAP inhibitor 11 and PHOSPHO1 inh 43.
`O=C(NCc1cccnc1)C(=O)NCC(c1ccco1)N1CCN(c2ccccc2)CC1` (stereo not given) gave Cardio protect 2, PfG6PD inh 7, ALR H2O2 inh 98*, M18AAP inhibitor -1 and PHOSPHO1 inh -47.
For COc1ccccc1C(=O)NCC(=O)N/N=C/c1cc(Br)ccc1OC(=O)/C=C\c1ccco1 the results were Cardio protect 88*, PfG6PD inh 7, ALR H2O2 inh -3, M18AAP inhibitor 4 and PHOSPHO1 inh 15.
For CCCN(CC(=O)Nc1ccccc1C)CC(=O)Nc1ccc(Br)cc1F the results were Cardio protect -6, PfG6PD inh 17, ALR H2O2 inh 19, M18AAP inhibitor -13 and PHOSPHO1 inh 26.
Screening Cc1cccc(NC(=O)CCC(=O)N/N=C/c2cc([N+](=O)[O-])ccc2O)c1 returned Cardio protect 58*, PfG6PD inh -14, M18AAP inhibitor -8 and PHOSPHO1 inh 0.
CC(=O)c1cc2c(O)c(O)ccc2o1 was read as Cardio protect 17, PfG6PD inh 22, M18AAP inhibitor 18 and PHOSPHO1 inh 11.
For COC(=O)[C@@H](NC(=O)Nc1ccc(OC)cc1)C(C)C the results were Cardio protect -2, PfG6PD inh -9, ALR H2O2 inh -8, M18AAP inhibitor 4 and PHOSPHO1 inh -38.
Screening COc1cc(OC)nc(NC(=O)CN2CCN(c3ccc(F)cc3)CC2)n1 returned Cardio protect 2, PfG6PD inh 1, ALR H2O2 inh 98*, M18AAP inhibitor 0 and PHOSPHO1 inh -1.
O=c1ccc2nc3ccccc3sc-2c1 was read as Cardio protect -11.
Screening O=c1oc2cc(Br)ccc2n1CSC1=NCCS1 returned Cardio protect 3, PfG6PD inh 31, ALR H2O2 inh 99*, M18AAP inhibitor 0 and PHOSPHO1 inh -4.
Screening O=C(NCc1ccco1)c1cccc2c1C(=O)c1ccc(/C=C/c3ccccc3)cc1S2(=O)=O returned Cardio protect 30, PfG6PD inh 19 and ALR H2O2 inh 5.
`Cc1ccc(Cn2nc(C)c(NC(=O)CSc3nc4c(c(C(F)(F)F)n3)CCc3ccccc3-4)c2C)cc1` gave Cardio protect -4, PfG6PD inh -1, M18AAP inhibitor -4 and PHOSPHO1 inh 4.
`O=C1SC(Cc2ccccc2)C(=O)N1c1ccccc1` (stereo not given) gave Cardio protect -10, PfG6PD inh -2, M18AAP inhibitor -3 and PHOSPHO1 inh 32.
CCOc1cc(N2CCOCC2)c(OCC)cc1NC(=O)Cn1[nH]c(=O)c2ccccc2c1=O was read as Cardio protect 79*, PfG6PD inh 17, ALR H2O2 inh -45, M18AAP inhibitor 1 and PHOSPHO1 inh -1.
Screening CC[C@]12c3[nH]c4ccc(Cl)cc4c3CCN1C(=O)[C@@H](CC(=O)NCCCn1ccnc1)C[C@@H]2C(=O)N1CCN(C(=O)C2CC2)CC1 returned Cardio protect 6 and PfG6PD inh -4.
For Cc1cc(C)c2cc(CN(CC3CCCO3)C(=S)NCc3ccco3)c(=O)[nH]c2c1 (stereo not given) the results were Cardio protect -4, PfG6PD inh 7, ALR H2O2 inh 7, M18AAP inhibitor -7 and PHOSPHO1 inh 1.
